Laboratory results reported in PubChem BioAssay AID588689 (Southern Research Specialized Biocontainment Screening …, 2011).
About 1,000 (0.29%) of roughly 340,000 compounds were called active. Rule as the data show it: inconclusive = inhibition above about 29% without an active follow-up result; inactive = below that. A selection follows. Measured potencies and affinities stand elsewhere.

Target: Genome polyprotein (Dengue virus type 2 (strain 16681-PDK53)) (UniProt P29991)
Experiment: Dengue-2 NS5 methyltransferase inhibitors, primary screen, biochemical, confirmation dose response (AID 588689)
Settings: Dengue-2 NS5 methyltransferase capping enzyme assay, at 25 µM, stronger effect = higher value

Chain of Genome polyprotein (Dengue virus type 2 (strain 16681-PDK53)) (P29991 whole entry, looked up): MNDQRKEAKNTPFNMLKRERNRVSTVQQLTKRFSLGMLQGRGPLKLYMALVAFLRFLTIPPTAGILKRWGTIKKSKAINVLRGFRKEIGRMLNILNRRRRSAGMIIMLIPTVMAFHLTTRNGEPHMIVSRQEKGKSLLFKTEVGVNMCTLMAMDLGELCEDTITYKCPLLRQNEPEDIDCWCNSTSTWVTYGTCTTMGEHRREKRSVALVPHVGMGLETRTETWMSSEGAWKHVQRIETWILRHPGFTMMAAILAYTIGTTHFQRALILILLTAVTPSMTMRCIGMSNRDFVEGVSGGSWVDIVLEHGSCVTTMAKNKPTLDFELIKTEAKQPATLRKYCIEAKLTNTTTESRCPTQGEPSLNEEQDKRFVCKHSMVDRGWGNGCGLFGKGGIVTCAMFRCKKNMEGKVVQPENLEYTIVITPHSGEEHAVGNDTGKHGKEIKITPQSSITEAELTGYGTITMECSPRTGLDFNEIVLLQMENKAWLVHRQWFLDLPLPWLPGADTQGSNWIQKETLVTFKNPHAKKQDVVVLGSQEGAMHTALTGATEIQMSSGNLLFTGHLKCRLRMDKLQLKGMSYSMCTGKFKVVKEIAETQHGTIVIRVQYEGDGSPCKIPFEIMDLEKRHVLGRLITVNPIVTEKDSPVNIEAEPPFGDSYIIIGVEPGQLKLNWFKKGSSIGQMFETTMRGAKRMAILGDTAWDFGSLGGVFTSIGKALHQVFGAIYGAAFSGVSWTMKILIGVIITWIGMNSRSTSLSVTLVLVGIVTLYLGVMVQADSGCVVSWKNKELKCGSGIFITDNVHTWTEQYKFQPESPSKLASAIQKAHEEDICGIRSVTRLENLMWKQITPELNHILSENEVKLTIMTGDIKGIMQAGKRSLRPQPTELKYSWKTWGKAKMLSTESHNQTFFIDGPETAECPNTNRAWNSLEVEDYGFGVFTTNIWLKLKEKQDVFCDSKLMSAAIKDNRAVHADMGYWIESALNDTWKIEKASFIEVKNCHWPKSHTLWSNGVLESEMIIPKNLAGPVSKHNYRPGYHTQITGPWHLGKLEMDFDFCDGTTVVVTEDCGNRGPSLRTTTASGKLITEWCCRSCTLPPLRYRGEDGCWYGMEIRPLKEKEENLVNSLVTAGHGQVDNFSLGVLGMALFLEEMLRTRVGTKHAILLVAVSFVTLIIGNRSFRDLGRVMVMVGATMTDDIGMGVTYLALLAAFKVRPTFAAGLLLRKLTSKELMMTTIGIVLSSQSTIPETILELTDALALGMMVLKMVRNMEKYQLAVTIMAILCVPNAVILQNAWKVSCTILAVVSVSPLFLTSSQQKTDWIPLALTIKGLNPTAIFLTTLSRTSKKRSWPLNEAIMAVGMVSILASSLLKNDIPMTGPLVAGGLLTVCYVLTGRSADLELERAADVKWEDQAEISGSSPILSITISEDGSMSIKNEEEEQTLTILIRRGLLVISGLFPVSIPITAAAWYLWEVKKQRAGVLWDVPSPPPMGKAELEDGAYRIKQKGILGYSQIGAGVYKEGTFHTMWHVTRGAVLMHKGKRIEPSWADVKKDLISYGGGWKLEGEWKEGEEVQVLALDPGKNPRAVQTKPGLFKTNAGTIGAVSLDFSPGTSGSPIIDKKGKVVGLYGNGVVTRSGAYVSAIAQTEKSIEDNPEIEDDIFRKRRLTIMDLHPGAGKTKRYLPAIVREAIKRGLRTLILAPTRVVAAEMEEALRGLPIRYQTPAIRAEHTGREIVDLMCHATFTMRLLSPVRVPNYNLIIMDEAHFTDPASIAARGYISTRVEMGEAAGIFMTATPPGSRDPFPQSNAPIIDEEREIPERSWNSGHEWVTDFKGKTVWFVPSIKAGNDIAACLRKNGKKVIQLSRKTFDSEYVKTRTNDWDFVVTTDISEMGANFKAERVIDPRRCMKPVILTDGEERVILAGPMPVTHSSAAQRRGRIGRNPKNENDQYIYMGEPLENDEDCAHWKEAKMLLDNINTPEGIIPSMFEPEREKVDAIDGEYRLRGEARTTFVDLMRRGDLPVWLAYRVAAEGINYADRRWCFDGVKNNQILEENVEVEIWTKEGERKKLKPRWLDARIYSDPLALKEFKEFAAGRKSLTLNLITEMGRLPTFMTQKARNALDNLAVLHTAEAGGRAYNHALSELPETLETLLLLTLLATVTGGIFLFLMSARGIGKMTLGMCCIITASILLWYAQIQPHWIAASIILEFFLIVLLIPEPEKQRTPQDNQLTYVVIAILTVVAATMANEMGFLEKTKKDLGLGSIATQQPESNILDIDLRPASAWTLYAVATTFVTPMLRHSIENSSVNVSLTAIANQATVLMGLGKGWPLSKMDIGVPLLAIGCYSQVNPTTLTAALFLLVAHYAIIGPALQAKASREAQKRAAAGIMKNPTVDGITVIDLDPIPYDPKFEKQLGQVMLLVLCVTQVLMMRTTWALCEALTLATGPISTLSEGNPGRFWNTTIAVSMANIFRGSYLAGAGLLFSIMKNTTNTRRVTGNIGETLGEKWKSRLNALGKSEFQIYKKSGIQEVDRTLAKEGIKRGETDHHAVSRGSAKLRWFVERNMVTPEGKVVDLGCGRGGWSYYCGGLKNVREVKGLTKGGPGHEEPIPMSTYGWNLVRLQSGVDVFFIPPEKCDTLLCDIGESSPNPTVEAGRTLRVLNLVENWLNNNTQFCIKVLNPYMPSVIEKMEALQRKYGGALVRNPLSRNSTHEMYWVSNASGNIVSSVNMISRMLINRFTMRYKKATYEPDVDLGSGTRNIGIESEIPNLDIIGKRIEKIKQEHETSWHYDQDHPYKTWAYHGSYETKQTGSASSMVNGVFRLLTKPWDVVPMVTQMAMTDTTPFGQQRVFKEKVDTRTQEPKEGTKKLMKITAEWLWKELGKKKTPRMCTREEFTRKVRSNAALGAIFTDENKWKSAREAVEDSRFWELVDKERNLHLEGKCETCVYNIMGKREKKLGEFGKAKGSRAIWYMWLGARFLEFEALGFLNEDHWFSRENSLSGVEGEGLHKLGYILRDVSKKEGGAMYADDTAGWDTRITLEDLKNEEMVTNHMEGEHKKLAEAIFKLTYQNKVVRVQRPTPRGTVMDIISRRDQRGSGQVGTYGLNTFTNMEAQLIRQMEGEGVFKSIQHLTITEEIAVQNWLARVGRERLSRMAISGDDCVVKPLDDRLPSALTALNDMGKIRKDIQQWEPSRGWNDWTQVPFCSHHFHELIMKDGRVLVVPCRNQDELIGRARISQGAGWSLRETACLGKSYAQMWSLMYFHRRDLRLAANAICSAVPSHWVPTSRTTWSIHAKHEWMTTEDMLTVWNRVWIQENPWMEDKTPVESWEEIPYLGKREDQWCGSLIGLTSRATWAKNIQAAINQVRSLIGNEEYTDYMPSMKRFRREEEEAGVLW

SMILES | inhibition | inhibition (measured here: pilot screen replicate inhibition)
O=S(=O)(Nc1ccc2c(c1)nc1n2CCOC1)c1ccc(Cl)cc1 | -6.15% (inactive) | 
COc1cccc(/C=N/N2CCOCC2)c1O | -2.67% (inactive) | 
COc1ccc(O)c(/C=N/N2CCOCC2)c1 | -4.77% (inactive) | 
COc1ccc(C=C2NC(=O)NC2=O)cc1O | 5.71% (inactive) | 
COc1ccc(NC(=S)N(CCC(C)C)C(C)c2ccncc2)cc1 (stereo not drawn) | 0.57% (inactive) | 
CCOC(=O)c1ccc(OCc2nc(-c3cccs3)no2)cc1 | -0.7% (inactive) | 
CN(C)S(=O)(=O)c1cccc(NC(=O)CO/N=C(\N)c2ccccc2)c1 | 2.16% (inactive) | 
CCN1C(=O)/C(=C\c2cn(-c3ccccc3)nc2-c2cccnc2)SC1=S | 2.99% (inactive) | 
CC1CCN(C2=NC(=O)/C(=C/c3cn(-c4ccccc4)nc3-c3cccc(S(=O)(=O)N(C)C)c3)S2)CC1 | -0.56% (inactive) | 
COc1ccc(-c2nn(-c3ccccc3)cc2/C=C2/SC(=S)N(CCC(=O)O)C2=O)cc1 | 11.8% (inactive) | 
CN(C)S(=O)(=O)c1cccc(-c2nn(-c3ccccc3)cc2/C=C2\SC(=S)NC2=O)c1 | -16% (inactive) | 
CCC(=O)Nc1ccc2ccccc2c1 | -7.67% (inactive) | 
CCC(=O)Nc1ccc2c(c1)ncn2C | -8.57% (inactive) | 
O=c1[nH]nc(-c2ccc(F)cc2)cc1Cc1ccccc1 | -7.66% (inactive) | 
COc1ccc(NC(=O)/C(C#N)=C\c2ccc(OCc3ccc(C(=O)O)cc3)c(OC)c2)cc1 | -8.98% (inactive) | 
N#C/C(=C\c1ccccc1OCc1ccc(C(=O)O)cc1)C(=O)Nc1ccc(O)cc1 | 27% (inactive) | 
O=C(NCCCN1CCOCC1)c1ccc(S(=O)(=O)Nc2ccccc2)cc1 | -4.34% (inactive) | 
Cc1ccc(NC(=O)Nc2cc(C)on2)cc1 | -0.74% (inactive) | 
CCNc1nc(SC(C(C)=O)C(C)=O)nc(N(C)C)n1 | -1.07% (inactive) | 
COc1ccc([N+](=O)[O-])cc1NCC(=O)Nc1cccc(S(=O)(=O)N2CCCC2)c1 | -0.72% (inactive) | 
O=C1C(c2ccncc2)=C(O)c2ccccc21 | 2.03% (inactive) | 
O=C1C(c2c(O)[nH]c3ccccc23)=Nc2ccccc21 | -46.9% (inactive) | 
Clc1ccc(-c2nsc(N3CCOCC3)n2)c(Cl)c1 | -8.96% (inactive) | 

SMILES | inhibition | inhibition (measured here: pilot screen replicate inhibition)
Cc1cc(C)c(NC(=O)CNC(=O)COC(=O)/C=C/c2cccs2)c(C)c1 | -7.3% (inactive) | 
CCc1nnc(NS(=O)(=O)c2ccc(NC(=O)/C=C/c3ccc(F)cc3)cc2)s1 | 3.59% (inactive) | 
CCc1nnc(NS(=O)(=O)c2ccc(NC(=S)NC(=O)/C=C/c3ccc([N+](=O)[O-])cc3)cc2)s1 | 9.83% (inactive) | 
CCc1nnc(NS(=O)(=O)c2ccc(NC(=S)NC(=O)/C=C/c3ccc(OC)cc3)cc2)s1 | -1.6% (inactive) | 
CCc1nnc(NS(=O)(=O)c2ccc(NC(=S)NC(=O)/C=C/c3ccccc3)cc2)s1 | 8.99% (inactive) | 
CC(C)NC1(C#N)CCN(Cc2ccccc2)CC1 | 0% (inactive) | 
CCOc1ccc(Nc2nc(C)cc(C)c2C#N)cc1 | 0% (inactive) | 
COC(=O)c1sc(N)c(C(=O)OC)c1COC(=O)CNS(=O)(=O)c1cccc(C#N)c1 | -1.45% (inactive) | 
COC(=O)c1cc(C)c(C)cc1NC1OC(CO)C(O)C1O (stereo not drawn) | -9.68% (inactive) | 
C[C@H](CO)N1C[C@H](C)[C@@H](CN(C)C(=O)c2cnccn2)Oc2cc(C#CCC3CCCC3)ccc2S1(=O)=O | -16.2% (inactive) | 
O=C(NCc1ccccc1)N1CCC(CO)(CCc2ccccc2)CC1 | 5.32% (inactive) | 
CC(C)C1Nc2ccc(S(N)(=O)=O)cc2C2C=CCC21 (stereo not drawn) | 16% (inactive) | 
O=C(O)C1Nc2c(Cl)cc(Cl)c(Cl)c2C2C=CCC12 (stereo not drawn) | 8.87% (inactive) | 
CCOC(=O)N1CCC(NC(=O)CCS(=O)(=O)c2ccc3c(c2)CCN3C(C)=O)CC1 | 0% (inactive) | 
CCOC(=O)c1c(C)oc2c1cc(O)c1ccccc12 | 18.5% (inactive) | 
CCOC(=O)/C=C(\C)Sc1cc(=O)oc2ccccc12 | -12.1% (inactive) | 
CCOc1ccc(/C=C/C(=O)c2ccccc2)cc1 | -8.48% (inactive) | 
O=C(O)COc1ccc(/C=C/C(=O)c2ccc3ccccc3c2)cc1 | 21.6% (inactive) | 
CCOC(=O)c1[nH]nc2c1C(=O)N(Cc1ccccc1)C2=O | -0.68% (inactive) | 
CCCCNC(=O)c1sc2ncnc(N3CCc4ccccc4C3)c2c1C | -8.03% (inactive) | 
Cc1cccc(NC(=S)N(Cc2ccc(Cl)cc2)Cc2ccc(C(=O)O)cc2)c1 | -0.79% (inactive) | 
Cc1cc(C)cc(NC(=S)N(Cc2ccc(Br)cc2)Cc2ccc(C(=O)O)cc2)c1 | -6.24% (inactive) | 
CC1CCCN(C(=O)CCNC(=O)Cn2cnc3ccccc3c2=O)C1 (stereo not drawn) | -2.67% (inactive) | 

SMILES | inhibition | inhibition (measured here: pilot screen replicate inhibition)
COc1ccc(S(=O)(=O)Oc2ccc3ccccc3c2)cc1 | 0.73% (inactive) | 
NS(=O)(=O)c1ccc(Sc2ccc3ccccc3c2)nc1 | -5.01% (inactive) | 
COC(=O)c1ccc(NC(=O)C(=O)N2CCN(C(=S)Nc3cccc(C)c3C)CC2)cc1 | -4.36% (inactive) | 
COc1ccc(NC(=O)Cc2c(C(=O)O)n(C)c3ccccc23)cc1OC | -17.2% (inactive) | 
C[C@H](CO)N1C[C@H](C)[C@@H](CN(C)C(=O)Nc2ccccc2)Oc2c(NC(=O)Cc3ccccc3)cccc2C1=O | -4% (inactive) | 
COC(=O)c1c(C(=O)OC)c2ccccn2c1C(=O)c1ccccc1 | -4.66% (inactive) | 
COC(=O)c1cc2c(-c3ccccc3)cc3ccccn3c-2c1C(=O)OC | 27.1% (inactive) | 
COc1ccc(CN(C)C(C)C(=O)Nc2ccc(S(=O)(=O)N3CCCCC3)cc2)cc1F (stereo not drawn) | 0.37% (inactive) | 
CSCCC(C(=O)OCC(=O)c1ccc(C)c(C)c1)N1C(=O)c2cc(Cl)c(Cl)cc2C1=O (stereo not drawn) | 10.7% (inactive) | 
O=C1NCCCC2c3c(cc(Br)c(O)c3Br)OC12N1CCOCC1 (stereo not drawn) | 17% (inactive) | -2.28%
O=C1NCCCC2c3c(cc(Br)c(O)c3Br)OC12N1CCCCC1 (stereo not drawn) | 10.4% (inactive) | 
CCOC(=O)C(NC(=O)Cc1ccccc1)(Nc1cc(C)on1)C(F)(F)F (stereo not drawn) | -5.64% (inactive) | 
CCCn1c(SCC(=O)c2[nH]c(C)c(C(C)=O)c2C)n[nH]c1=O | -15.1% (inactive) | 
COc1ccc(CCNC(=O)C2CC(c3ccc([N+](=O)[O-])cc3)=NO2)cc1 (stereo not drawn) | 2.79% (inactive) | 
CN(C1CCCCC1)S(=O)(=O)c1cn(C)c(=O)n(C)c1=O | -3.31% (inactive) | 
COc1cc(C=NNC(=O)c2ccccc2NS(=O)(=O)c2cccs2)cc(OC)c1O | 2.21% (inactive) | 
O=C(NN=Cc1ccc(O)cc1)c1ccccc1NS(=O)(=O)c1cccs1 | 2.92% (inactive) | 
O=c1cc(-c2nn[nH]n2)[nH]c(=O)[nH]1 | -0.8% (inactive) | 
O=C(CN1C(=O)c2cccc([N+](=O)[O-])c2C1=O)N1CCc2ccccc2C1 | -5.49% (inactive) | 
O=c1c(C(c2ccc(F)cc2)c2c(O)nc3n(c2=O)CCS3)c(O)nc2n1CCS2 | -0.78% (inactive) | 
O=c1c(C(c2ccc(O)cc2)c2c(O)nc3n(c2=O)CCCS3)c(O)nc2n1CCCS2 | 60.7% (inactive) | 
O=c1c(C(c2ccc(Cl)cc2)c2c(O)nc3n(c2=O)CCS3)c(O)nc2n1CCS2 | 3.89% (inactive) | 
O=c1c(C(c2ccc(Br)cc2)c2c(O)nc3n(c2=O)CCS3)c(O)nc2n1CCS2 | 11.7% (inactive) | 

SMILES | inhibition | inhibition (measured here: pilot screen replicate inhibition)
O=Cc1ccc(F)c([B-](F)(F)F)c1 | -5.86% (inactive) | 
COc1ccc(N2CC(C(=O)NC3CCCCC3)CC2=O)cc1 (stereo not drawn) | -15.2% (inactive) | 
NC(=S)N=Nc1c(O)[nH]c2ccc(F)cc12 | 1.93% (inactive) | 
NC(=S)N=Nc1c(O)[nH]c2ccccc12 | -8.45% (inactive) | 
Cc1ccc(C)c(S(=O)(=O)NC2CCSC2=O)c1 (stereo not drawn) | 0% (inactive) | 
COc1ccc(NS(=O)(=O)c2cc(NC(=O)c3cccc(OCc4c(C)noc4C)c3)ccc2OC)cc1 | -4.53% (inactive) | 
Clc1ccc(Oc2nc(Oc3ccc(Cl)cc3)nc(N3CCOCC3)n2)cc1 | 5.62% (inactive) | 
CC(NC(=O)C12CC3CC(CC(C3)C1)C2)C(=O)N/N=C/C1=C(N2CCOCC2)C(=C\c2ccccc2)/CC1 (stereo not drawn) | -2.59% (inactive) | 
CN(C)c1cccc2c1C(=O)c1ccccc1C2=O | 2.91% (inactive) | 
CN(CCO)C(=O)c1cccc2c1-c1ccccc1C2=O | 2.07% (inactive) | 
Cc1nnc(NC(=O)CSc2nnc(CCNC(=O)c3ccccc3F)n2C)s1 | -9.78% (inactive) | 
O=C1c2ccccc2C(=O)c2c1ccc(O)c2O | 0% (inactive) | 
Cc1oc2c(O)c(O)ccc2c(=O)c1-c1ccccc1 | 1.39% (inactive) | 
O=C(O)c1cccc(O)c1O | 2.93% (inactive) | 
Cc1cc(=O)oc2c(O)c(O)ccc12 | 0.73% (inactive) | 
CC(C)(Oc1ccc(Cl)cc1)C(=O)Nc1ccc2oc(-c3ccncc3)nc2c1 | 2.08% (inactive) | 
COc1cc(C)c(S(=O)(=O)NCc2ccc3c(c2)OCO3)cc1C | -1.39% (inactive) | 
Cc1nn(-c2ccccc2)nc1CNC(=O)C(C)Cc1ccccc1 (stereo not drawn) | -2.38% (inactive) | 
O=C(C1=C[C@H](C2CCCCC2)C[C@H](OCc2ccc(CO)cc2)O1)N1CCOCC1 | -6.54% (inactive) | 
CCCCC(NC(=O)Cc1c(C)c2cc3c(C)c(C)oc3c(C)c2oc1=O)C(=O)O (stereo not drawn) | 1.31% (inactive) | 
CCCC(NC(=O)Cc1c(C)c2cc3c(C)c(C)oc3c(C)c2oc1=O)C(=O)N[C@@H](Cc1ccccc1)C(=O)O (stereo partly drawn) | 1.45% (inactive) | 
CSC[C@H](NC(=O)Cc1c(C)c2cc3c(C)c(C)oc3cc2oc1=O)C(=O)N[C@@H](Cc1ccccc1)C(=O)O | 1.4% (inactive) | 
Cc1c(CC(=O)N[C@@H](C)C(=O)O)c(=O)oc2c(C)c3occ(-c4ccccc4)c3cc12 | -0.65% (inactive) | 
